Percent Effect data for 45 molecules are collected here from ChEMBL document CHEMBL3988442, “University of Dundee, Small-Polar-MMV Screening Library” (2021).

SMILES strings stand for the structures.

Test [1] deals with T1, Aspartate--tRNA(Asp/Asn) ligase (Mycobacterium tuberculosis (strain ATCC 25618 / H37Rv)) (UniProt P9WFW3).
T1 sequence (whole entry): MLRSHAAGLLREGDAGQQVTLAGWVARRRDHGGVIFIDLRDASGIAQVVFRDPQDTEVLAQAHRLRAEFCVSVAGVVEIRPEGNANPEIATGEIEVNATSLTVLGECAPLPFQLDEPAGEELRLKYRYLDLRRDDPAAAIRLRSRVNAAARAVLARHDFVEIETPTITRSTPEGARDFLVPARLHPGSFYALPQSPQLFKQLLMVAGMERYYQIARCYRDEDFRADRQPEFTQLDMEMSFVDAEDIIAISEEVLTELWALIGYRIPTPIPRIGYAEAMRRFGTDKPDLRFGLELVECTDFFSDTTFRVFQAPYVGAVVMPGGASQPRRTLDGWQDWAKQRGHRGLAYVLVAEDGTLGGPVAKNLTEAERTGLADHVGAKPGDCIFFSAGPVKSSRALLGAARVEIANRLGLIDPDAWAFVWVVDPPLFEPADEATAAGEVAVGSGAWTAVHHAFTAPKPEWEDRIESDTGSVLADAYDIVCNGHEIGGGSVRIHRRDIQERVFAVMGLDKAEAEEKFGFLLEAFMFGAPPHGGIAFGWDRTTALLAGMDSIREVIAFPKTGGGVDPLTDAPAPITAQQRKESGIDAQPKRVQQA
The test can be described thus: Assay for Asp RNA synthetase-1 from Mycobacterium tuberculosis. It is filed as functional. The arrangement: scale not given: direction of the effect not stated beside the values. The settings on record: 30 µM.

The target of test [2] is Shiga toxin 2 (Escherichia coli O157:H7) (UniProt P09385+P09386). As to the kind of experiment: E. coli 0.157:H7 Shiga Toxin SOP - stx2 screening assay. Further details: scale not given: direction of the effect not stated beside the values. The test is classed as functional. The settings on record: 30 µM.

As for `O=C1[C@H]2CC[C@H](CN(C3CSCCSC3)C2)N1Cc1cscn1`, the Percent Effect is 2.92% in test [1] and -34.4% in test [2].

Consider `CS(=O)(=O)N1CCOCC2(CN(Cc3ccco3)CCO2)C1` (stereo not given), for which the Percent Effect in test [1] is -7.59%; in test [2], -18.6%.

`O=C1CC2(CCN(CC3CC3)C2)CN1c1cccc(F)c1` (stereo not given): the Percent Effect was 0.607% in test [1] and -32.8% in test [2].

Consider `O=S(=O)(C1CC1)N1CCO[C@H]2[C@H](OCC3CCCC3)CC[C@@H]21`, for which the Percent Effect is 0.291% in test [1] and 8.36% in test [2].

Take `COCc1cnc2n1CCN(Cc1cccnc1)C2C` (stereo not given): the Percent Effect was 4.46% in test [1] and -10.3% in test [2].

In the case of `Cc1ccoc1C(=O)NC1CCN(Cc2csc3c(F)cccc23)CC1`, the Percent Effect in test [1] is -0.83%; in test [2], -64.2%.

Regarding `Cc1nc(C)n(CC2CCCCN2CC(=O)N(C)Cc2ccco2)n1` (stereo not given), the Percent Effect amounted to 1.76% in test [1] and 3.6% in test [2].

On to `Cc1ncc2c(n1)CN(Cc1nc3ccccc3o1)CC2`, for which the Percent Effect in test [1] is -5.8%; in test [2], -2.56%.

In the case of `Cc1cccnc1C(=O)N1CCCCC1c1[nH]ncc1S(C)(=O)=O` (stereo not given), the Percent Effect in test [1] turned out to be 5.01%; in test [2], 6.84%.

On to `CN(C)S(=O)(=O)N1CCC2(COCc3cnc(-c4ccccc4)nc32)C1` (stereo not given), for which the Percent Effect in test [1] is -4.48%; in test [2], -12.6%.

Regarding `CCN1CCN(C(=O)CCc2c(C)noc2Cl)CC1`, the Percent Effect in test [1] came to 0.983%; in test [2], 28.8%.

For the molecule `Cc1ccc(N2CC3(CCN(C(=O)c4ccoc4)C3)C2)nn1`, the Percent Effect in test [1] was -1.37%; in test [2] it was -33.4%.

Take `O=C(O)c1cc(-c2cccnc2)cc(S(=O)(=O)N2CCCCCC2)c1`: the Percent Effect was -3.5% in test [1] and 11.4% in test [2].

On to `Cn1cc(NC(=O)Cn2c(CS(C)(=O)=O)nc3ccccc32)cn1`, for which the Percent Effect in test [1] was -0.299%; in test [2], 1.48%.

For `CNC(=O)[C@H]1CCS(=O)(=O)[C@@H]2CN(Cc3ccc(OC)cc3)C[C@H]12`, the values for the Percent Effect in test [1] and in test [2] were -0.605% and 3.61%, respectively.

On to `CCc1ccc(S(=O)(=O)N2CCC3(CC(C(=O)NC)=NO3)C2)cc1` (stereo not given), for which the Percent Effect in test [1] is -3.62%; in test [2], -7.42%.

With `O=C1CC(c2ccccc2F)c2c(n3ccsc3nc2=O)N1` (stereo not given), the Percent Effect in test [1] was 1.48%; in test [2], -23%.

Take `CCCNC(=O)CNC(=O)CCc1ccccc1Br`: the figures for the Percent Effect in test [1] and in test [2] were -2.76% and -0.75%, respectively.

Consider `COc1cccc(N2CCN(CCC(=O)NC3CCCC3)CC2)c1`, for which the Percent Effect in test [1] was 1.95%; in test [2] it was -41.4%.

Consider `COc1c(C2CCCN2C(=O)c2ccnc(N(C)C)c2)c(C)nn1C` (stereo not given), for which the Percent Effect in test [1] stood at 2.59%; in test [2], 25.8%.

For `Cc1scc(C(=O)N2CCC3(CC(=O)NC3=O)C2)c1-c1ccccc1` (stereo not given), the Percent Effect in test [1] came out at 0.19%; in test [2], 8.3%.

Take `CCOc1nnc(CN(C)C2CCCN(c3cccnn3)C2)s1` (stereo not given): the results for the Percent Effect in test [1] and in test [2] were 3.86% and -25.9%, respectively.

As for `NC(=O)c1cc(C2CCCN(CCCOc3ccccc3)C2)n[nH]1` (stereo not given), the Percent Effect in test [1] is -1.57%; in test [2] it was -26%.

Regarding `Cc1ccc(C(=O)N2C[C@@H]3OCCN(CCN4CCCC4)[C@@H]3C2)cn1`, the Percent Effect in test [1] was -1.02%; in test [2], 3.78%.

Take `O=C(Cc1ccccn1)N1C[C@@H]2CC[C@H](C1)N(Cc1ccccc1)C2=O`: the Percent Effect in test [1] is -1.24%; in test [2] it was -4.09%.

For the molecule `Cn1c(C(F)(F)F)nn(CCNC(=O)c2cnc3ccccc3n2)c1=O`, the Percent Effect is -7.1% in test [1] and -21.4% in test [2].

As to `Cn1cc(CN2CC[C@@H]3[C@@H](CCC(=O)N3CCC3=CCCCC3)C2)cn1`, the Percent Effect in test [1] was 0.0912%; in test [2], -13%.

Regarding `CC(=O)N1CCCn2nc(CNS(=O)(=O)N3CCCCCC3)cc2C1`, the Percent Effect in test [1] was -7.71%; in test [2], -4.22%.

On to `O=C(NCc1cc[nH]n1)N1CCCCC(N2CCCC2)C1` (stereo not given), for which the Percent Effect turned out to be 2.84% in test [1] and 14.9% in test [2].

In the case of `COCCCNc1nccc(-c2c[nH][nH]c2=O)n1`, the Percent Effect in test [1] is 6.51%; in test [2] it was -55.9%.

`CN1CCN(c2ncccc2CNc2ncccc2C#N)CC1`: the Percent Effect in test [1] was found to be 3.68%; in test [2], 2.01%.

Regarding `Cn1cnnc1S(=O)(=O)C1CCN(S(=O)(=O)c2c(Cl)cccc2Cl)CC1`, the Percent Effect was -0.575% in test [1] and 0.759% in test [2].

As for `Fc1ccccc1Cc1noc(CN2CCCC(CN3CCCC3)C2)n1` (stereo not given), the Percent Effect was -0.254% in test [1] and 11.5% in test [2].

As to `COCCOc1ccc(NC(=O)N2CCCC2c2cc(C)no2)cn1` (stereo not given), the Percent Effect was -5.36% in test [1] and 25.9% in test [2].

`COc1ccc(C2CCCN2C(=O)CCNc2ncccn2)cc1` (stereo not given): the Percent Effect is 5.17% in test [1] and -17% in test [2].

Consider `c1cnnc(N2CCCC2CNCc2nc(C3CC3)no2)c1` (stereo not given), for which the Percent Effect in test [1] is -4.43%; in test [2], 5.95%.

Take `CC(C)Nc1nc(N2CCOCC2)nc2c1CN(CC(=O)N(C)C)CC2`: the Percent Effect in test [1] was 12.1%; in test [2], -23.6%.

In the case of `CSCCCN1CCCC1c1noc(C)n1` (stereo not given), the Percent Effect in test [1] worked out at 1.68%; in test [2], 11.3%.

Regarding `c1cnn(C2CN(Cc3nc(-c4ccsc4)no3)C2)c1`, the results for the Percent Effect in test [1] and in test [2] were -1.81% and 23%, respectively.

Turning to `CC1=N[C@@]2(CC[C@@H]3CN(Cc4ccccc4F)C[C@@H]32)C(=O)N1CC1CC1`, the figures for the Percent Effect in test [1] and in test [2] were -6.8% and -2.95%, respectively.

For the molecule `COc1ccc(CN2CCCC(Cn3nc(C)nc3C)C2)cc1F` (stereo not given), the Percent Effect in test [1] is 0.335%; in test [2] it was -1.86%.

As for `CCN1CCC2(CC1)CC(NC(=O)NC)c1cc(C)ccc12` (stereo not given), the Percent Effect is -5.21% in test [1] and -9.91% in test [2].

With `Cc1ccc(-c2csc(N)c2C#N)cc1`, the Percent Effect was -4.7% in test [1] and -3.71% in test [2].

As for `Cc1nc(C)n(CC2CCCN(Cc3nc(C4CC4)no3)C2)n1` (stereo not given), the values for the Percent Effect in test [1] and in test [2] were 4.92% and 7.13%, respectively.

On to `CCc1nc(CN2CCCC(NCc3nnc(C4CC4)o3)C2)no1` (stereo not given), for which the figures for the Percent Effect in test [1] and in test [2] were -2.05% and 17.9%, respectively.
